Measured values as given in the OligoGym collection.

Biological target: ASPRV1
Assay: pooled miR-30 sensor sort-seq; sequence = guide strand
Conditions: shRNA
Further: reference of the scale not given here.

Sequence	sensor-assay potency score (higher = more potent)
TCTTTCAGGAACCTTAGCTTGG	-0.57
TTGAGGTCATTGATGACTTCAA	-0.277
TTGAGTCTTTGTCATCAACAGC	-1.26
TTCAGCACCATTGGCCACCTTT	-0.724
ATTGATGACTTCAAAGCTGTGC	0.217
TTCAGGAACCTTAGCTTGGTGA	-1.12
TAGCTTGGTGATATGGTCCCAA	0.0777
TTTCAGGAACCTTAGCTTGGTG	-0.909
TTGCCTAGGGACACCGCTGTAT	-1.05
TGAGATAGTAGCCCTTACCCAT	-0.959

Biological target: ASTE1
Assay: as above
Conditions: shRNA

Sequence	sensor-assay potency score (higher = more potent)
TTTTCAACCATTAACAACCCAA	-0.22
TTATCTGAAATGTCACATCCTC	0.002
TTATCTAGTGCTTCGGTAGGGT	0.589
TTCATTACTATGATCTTCCACA	-0.12
TAGATATTCATAAAGTTGCTTA	-0.483
TTTTTGAATTTGATCTACCTTT	-0.342
TATTCTTCCATGGAACAGCAGA	-0.626
TTGAATTTGATCTACCTTTTGG	-0.435
TAGCTTTGCTTTGGTCTCGGTG	-0.912
TTTTTTTTTGAATTTGATCTAC	-0.318
TAGAACAGCTGGTATTCTGTTT	-0.362
TTGAACTGAAGCAAAGACGGTG	0.0207

Biological target: ATG13
Assay: as above
Conditions: shRNA

Sequence	sensor-assay potency score (higher = more potent)
TTCAGTATCCTCACTACTGGAG	-0.0842
TATCATAACAAAGTCATCATGG	0.359
TTTATCACACTTTTCATTCATT	-0.513
TGACAGTCTGTTGTACACCGTG	-0.356
TTCAAGACACCATATTTCCAGC	-0.751
AAATTTAATAAACTTGTCCAGG	-1.15
TTGATTTCTTTATCACACTTTT	-0.851
TTGAGAGTCTTCTACAGACGGG	-0.452
TTGGAGAAGATGATGAACGAGT	0.0356
TTGCTAAGTTGAACCAATCTGA	0.054
TTCAGCAGCAATGACAGTCTGT	0.524

Biological target: ATG16L1
Assay: as above
Conditions: shRNA

Sequence	sensor-assay potency score (higher = more potent)
TTGTAGCTGATTGTCATTCCAT	-0.0295
TTCCCTGTGAGCACACTCCAGA	-0.634
TTTGTCCACACTGACAACGTGC	-0.838
TTTCTTGTAGCTGATTGTCATT	-1.43
TTTCTTGTGTAATTCAGTCAGT	-0.093
TTTTTCTCCAAATACTTCCCAA	-0.436
ATGAGTATCCACATTGTCCTGG	-0.348
